Some test systems named below: NCI-H23 lung; NCI-H226 lung; NCI-H322M lung; HOP-62 NSCLC; NCI-H460 lung; HOP-92 NSCLC; 786-0 renal; DU-145 prostate; K-562 leukemia; MALME-3M melanoma; MDA-MB-231 breast; RXF 393 renal; SF-268 CNS; SF-295 CNS; SF-539 CNS; M14 melanoma; NCI-H522 lung; A549/ATCC NSCLC; COLO 205 colon; UACC-257 melanoma.
Common to all, as to assay: NCI-60 one-dose screen, 48 h (100 = growth as untreated, 0 = no growth, -100 = all killed)
Holding throughout (conditions): 10 µM unless noted

Compounds without any hit were thinned out: in the full panel of roughly 83,000, 20% have a hit.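 A percent growth of 40 corresponds to 60% growth inhibition; 0 means no net growth; -100 means all cells died. Active threshold: below 10.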 Values without a mark were called inactive. Activity calls are given as the source filed them.

In the case of `N=C(N)c1ccc(-c2ccc(-c3ccco3)o2)cc1F`, the growth was 56.2% in the assay with NCI-H23 lung; 67.4% with NCI-H226 lung; -10.4% (active) in the assay with NCI-H322M lung; 32.2% in the assay on HOP-62 NSCLC; 0.478% (active) with NCI-H460 lung; -20% (active) in the assay with HOP-92 NSCLC. Moreover, the growth in the assay with 786-0 renal is 4.8% (active); with DU-145 prostate it was 31.3%; in the assay on K-562 leukemia it was 1.49% (active); with MALME-3M melanoma, -68.2% (active); in the assay with MDA-MB-231 breast, 9.14% (active); in the assay on RXF 393 renal, 34.1%. The growth in the assay with SF-268 CNS is 19.8%; in the assay on SF-295 CNS, -27% (active); in the assay with SF-539 CNS, 8.28% (active); in the assay on M14 melanoma it was -65.9% (active).

Consider `COc1cc(OC)c(Cl)cc1N`, for which the growth with NCI-H23 lung is 105%; in the assay with NCI-H226 lung, 108%; in the assay on NCI-H322M lung, 110%; with HOP-62 NSCLC it was 104%; with NCI-H460 lung, 103%; in the assay with NCI-H522 lung it was 94.8%. The growth was 105% in the assay on A549/ATCC NSCLC; 111% in the assay with 786-0 renal; 115% in the assay with COLO 205 colon; 114% in the assay with DU-145 prostate; 95.5% in the assay with K-562 leukemia; 134% in the assay with MALME-3M melanoma. The growth in the assay with MDA-MB-231 breast was 94.8%; in the assay with RXF 393 renal it was 110%; in the assay with SF-268 CNS, 104%; in the assay with SF-295 CNS, 135%; in the assay with SF-539 CNS it was 95.4%; in the assay with UACC-257 melanoma, 111%.

`Cc1ccc(C(CN(C)C)C(=O)c2ccccc2)cc1` (stereo not given): the growth in the assay on NCI-H23 lung was 71.5%; in the assay on NCI-H226 lung, 80.9%; in the assay on NCI-H322M lung it was 101%; with HOP-62 NSCLC it was 101%; in the assay with NCI-H460 lung it was 71.7%; with NCI-H522 lung it was -66.4% (active). Besides, the growth in the assay with A549/ATCC NSCLC is 81.7%; with 786-0 renal, -20.7% (active); in the assay on COLO 205 colon it was 43.5%; with DU-145 prostate, 34.7%; in the assay on K-562 leukemia, -26.8% (active); in the assay with MALME-3M melanoma, 79.8%. The growth in the assay on MDA-MB-231 breast is 25.4%; in the assay on RXF 393 renal, 43.6%; in the assay with SF-268 CNS, 25.9%; in the assay on SF-295 CNS, 85.6%; in the assay with SF-539 CNS, 57.6%; in the assay with UACC-257 melanoma, 49.1%.

For the compound `Clc1cccc(CNc2c3ccccc3nc3ccccc23)c1`, the growth was 32% in the assay with NCI-H23 lung; 48% in the assay on NCI-H226 lung; 31.3% in the assay on NCI-H322M lung; 45.5% with HOP-62 NSCLC; 14.2% in the assay on NCI-H460 lung; 41.7% with NCI-H522 lung. The growth with A549/ATCC NSCLC was 27.9%; with 786-0 renal, 25.2%; in the assay with COLO 205 colon, 0.537% (active); in the assay with DU-145 prostate it was 31.6%; in the assay on K-562 leukemia, 5.03% (active); in the assay with MALME-3M melanoma, 45%. Also, the growth with MDA-MB-231 breast was 29.4%; in the assay on RXF 393 renal, 19%; in the assay on SF-268 CNS, 60.6%; in the assay with SF-295 CNS, 20.8%; with SF-539 CNS, 9.28% (active); with UACC-257 melanoma, 45.4%.

`N=c1nc(N2CCCCC2)cc(N)n1O`: the growth is 115% with NCI-H23 lung; 92.7% in the assay with NCI-H226 lung; 126% in the assay on NCI-H322M lung; 101% with HOP-62 NSCLC; 113% in the assay with NCI-H460 lung; 103% in the assay with NCI-H522 lung. In addition, the growth in the assay on A549/ATCC NSCLC is 103%; in the assay with 786-0 renal, 117%; in the assay on COLO 205 colon it was 106%; with DU-145 prostate it was 114%; in the assay with K-562 leukemia, 116%; in the assay with MALME-3M melanoma, 145%. The growth in the assay on MDA-MB-231 breast is 108%; in the assay with RXF 393 renal, 108%; in the assay on SF-268 CNS it was 109%; in the assay on SF-295 CNS, 103%; with SF-539 CNS, 116%; with UACC-257 melanoma, 99.8%.

`O=C(CCl)N1c2ccccc2Oc2ccc3ccccc3c21`: the growth with NCI-H23 lung was -48.4% (active); with NCI-H226 lung, 3.48% (active); in the assay on NCI-H322M lung, 91.4%; in the assay on HOP-62 NSCLC, -16.6% (active); with NCI-H460 lung, 2.15% (active); in the assay with NCI-H522 lung, -83.1% (active). Besides, the growth in the assay on A549/ATCC NSCLC was 30%; with 786-0 renal, -89.4% (active); in the assay with COLO 205 colon it was -94.2% (active); with DU-145 prostate it was -7.27% (active); in the assay with K-562 leukemia, 2.96% (active); in the assay on MALME-3M melanoma it was -49% (active). The growth in the assay with MDA-MB-231 breast was -26.8% (active); in the assay with RXF 393 renal, -83.7% (active); with SF-268 CNS, -39.3% (active); in the assay with SF-295 CNS, -15.8% (active); with SF-539 CNS it was -80.1% (active); in the assay on UACC-257 melanoma, 8.99% (active). Besides, the growth in the assay with M14 melanoma was -70% (active).

`COc1ccc(/C=C/c2nc3ccccc3c(=O)n2-c2ccc(C#Cc3ccc(C(C)(C)C)cc3)cc2C)c(OC)c1`: the growth in the assay on NCI-H23 lung is 94%; with NCI-H226 lung, 87.3%; in the assay with NCI-H322M lung, 101%; in the assay with HOP-62 NSCLC, 112%; in the assay with NCI-H460 lung it was 85%; in the assay with NCI-H522 lung, 70.2%. Moreover, the growth in the assay with A549/ATCC NSCLC is 91.2%; with 786-0 renal, 101%; with COLO 205 colon, 97.9%; in the assay with DU-145 prostate, 109%; with K-562 leukemia, 63.9%; in the assay on MALME-3M melanoma it was 94.8%. The growth is 89.5% in the assay on MDA-MB-231 breast; 113% in the assay on RXF 393 renal; 96.9% with SF-268 CNS; 101% in the assay with SF-295 CNS; 97.1% in the assay with SF-539 CNS; 72.8% in the assay on UACC-257 melanoma. Besides, the growth with M14 melanoma is 96.8%.

`CC(C)c1ccc2c(c1)CCC1C2CCCC1(C)NCc1ccccc1` (stereo not given): the growth was 73% in the assay on NCI-H23 lung; 103% in the assay on NCI-H226 lung; 32.6% with NCI-H322M lung; 91% with HOP-62 NSCLC; 71.3% with NCI-H460 lung; 9.67% (active) in the assay on NCI-H522 lung. In addition, the growth with A549/ATCC NSCLC is 83.7%; in the assay on 786-0 renal, 64.7%; in the assay on COLO 205 colon, -35.8% (active); in the assay on DU-145 prostate, 75%; with K-562 leukemia it was 11.1%; in the assay on MALME-3M melanoma, -32.3% (active). Further, the growth is 39.8% with MDA-MB-231 breast; 51.7% in the assay on RXF 393 renal; 79.2% in the assay on SF-268 CNS; 96.7% in the assay with SF-295 CNS; 90% in the assay on SF-539 CNS; -31.2% (active) with UACC-257 melanoma. For the same compound, the growth in the assay with M14 melanoma was -84.9% (active).

Values taken from PubChem BioAssay (NCI).
